Laboratory results published in the supplement of paper PMC10681739.

What was measured:
ETS1 [1] = target: T1, ETS1 (UniProt P14921); test: ETS1 binding intensity (PBM fluorescence), ETS1 alone (arbitrary fluorescence units); higher = stronger binding; conditions: ETS1 concentration 1 nM; RUNX1 concentration 0 nM
T1 sequence: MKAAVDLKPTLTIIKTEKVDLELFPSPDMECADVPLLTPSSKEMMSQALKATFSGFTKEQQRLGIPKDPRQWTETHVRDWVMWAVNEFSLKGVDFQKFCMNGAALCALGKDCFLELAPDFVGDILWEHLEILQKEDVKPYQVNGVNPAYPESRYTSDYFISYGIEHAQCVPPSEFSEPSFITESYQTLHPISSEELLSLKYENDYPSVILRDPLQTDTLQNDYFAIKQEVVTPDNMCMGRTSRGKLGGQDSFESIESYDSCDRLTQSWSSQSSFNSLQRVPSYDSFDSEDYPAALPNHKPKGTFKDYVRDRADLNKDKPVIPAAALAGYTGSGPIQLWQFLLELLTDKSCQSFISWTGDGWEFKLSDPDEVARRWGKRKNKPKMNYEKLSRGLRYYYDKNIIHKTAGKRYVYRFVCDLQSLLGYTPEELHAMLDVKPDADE

RUNX1 [2] = target: RUNX1 (UniProt Q01196); test: RUNX1 binding intensity (PBM fluorescence), RUNX1 alone (arbitrary fluorescence units); higher = stronger binding; conditions: RUNX1 concentration 2 nM; ETS1 concentration 0 nM
Sequence of RUNX1 (Q01196 whole entry): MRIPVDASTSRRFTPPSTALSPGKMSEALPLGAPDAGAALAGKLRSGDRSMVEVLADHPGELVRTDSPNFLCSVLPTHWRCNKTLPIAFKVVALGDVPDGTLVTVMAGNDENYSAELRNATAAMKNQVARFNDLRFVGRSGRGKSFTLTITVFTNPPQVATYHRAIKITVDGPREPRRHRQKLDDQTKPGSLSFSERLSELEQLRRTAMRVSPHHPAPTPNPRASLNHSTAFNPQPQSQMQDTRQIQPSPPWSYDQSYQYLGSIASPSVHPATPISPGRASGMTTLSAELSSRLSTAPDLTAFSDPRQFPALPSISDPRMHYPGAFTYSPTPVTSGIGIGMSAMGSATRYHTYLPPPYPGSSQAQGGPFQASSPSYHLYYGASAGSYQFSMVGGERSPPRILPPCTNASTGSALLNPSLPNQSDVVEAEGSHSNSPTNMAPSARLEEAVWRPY
Method: (§1)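 Cooperative gcPBM on 36-bp genomic probes with neighbouring ETS1 and RUNX1 sites. Recombinant human RUNX1 (2 nM) was incubated alone or with ETS1 (25 nM) and detected with anti-RUNX1 antibody plus Alexa488 secondary. Values are medians over 4 replicate spots; the RUNX1+ETS1 data were normalised to the RUNX1-only data. The probes sit in constant array flanks that are not printed.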

ETS1 [3] = target: T1, ETS1; test: ETS1 binding intensity (PBM fluorescence) in presence of RUNX1, normalised to ETS1-only experiment (arbitrary fluorescence units); higher = stronger binding; conditions: ETS1 concentration 1 nM; RUNX1 concentration 25 nM
RUNX1 [4] = target: RUNX1 (UniProt Q01196); test: RUNX1 binding intensity (PBM fluorescence) in presence of ETS1, normalised to RUNX1-only experiment (arbitrary fluorescence units); higher = stronger binding; conditions: RUNX1 concentration 2 nM; ETS1 concentration 25 nM
Method: as §1
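For RUNX1 binding intensity (PBM fluorescence) in presence of ETS1, normalised to RUNX1-only experiment in this document: Full-length recombinant human ETS1 or RUNX1 bound to double-stranded 36-bp genomic probes on microarrays, detected by protein-specific primary antibody and Alexa488 secondary, spot fluorescence as median of four replicate spots.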
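For RUNX1 binding intensity (PBM fluorescence), RUNX1 alone in this document: Full-length recombinant human RUNX1 bound to double-stranded 36-bp genomic probes on a high-density microarray, scored as Alexa488 fluorescence per spot via anti-RUNX1 antibody, median of four replicate spots.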

Row | Sequence | ETS1 binding intensity (ETS1 [1]) | RUNX1 binding intensity (RUNX1 [2]) | ETS1 binding intensity (ETS1 [3]) | RUNX1 binding intensity (RUNX1 [4])
1 | CTGCCGCTGCCTTCCGCCCCCACACACGCACACCAC | 686 | 1240 | 741 | 1640
2 | AAGGCAAACAGGAAATCATAACCACAAACCAGGAAC | 2960 | 2880 | 25500 | 21700
3 | GAGAGAGGCAGGAAGTGTTGTGGTTATTGTTTGAGC | 4710 | 1240 | 24200 | 2210
4 | CTGTGAGGCGGAAGTGGCGGGCTCTGTGGGCGCAAG | 3860 | 703 | 8270 | 1430
5 | AGTCAGCAGAGAGGAAGTGGTTAGTCCTGCCTTGAA | 2240 | 742 | 4900 | 1870
6 | GCGCGGGCAACTTCCGGTGTGGGTGACGAGTGGTGG | 10900 | 778 | 12700 | 2700
7 | GAGCGGAAACCCGAGAGTCAGTTCAACCACAGCCAC | 592 | 889 | 980 | 1010
8 | GAAGTCACATCCTGTCTGTTGCGGCAGGGCACAGAG | 1470 | 756 | 1520 | 1750
9 | TCCCCCACTTCCTGGCAGCAGCAGTGTGGTGAGGAG | 845 | 879 | 996 | 2160
10 | GACAGGAAGCCCGCGGCAGCCTCCGTGGTTGCAGAT | 562 | 773 | 687 | 1090
11 | TGTCTTCAGGAAGTGTAGCAGGTGTTGAGGTCAAGC | 900 | 703 | 998 | 914
12 | CTGAGTGAGACAGGATGTGGGCAGACCTCTAACACA | 5110 | 733 | 11000 | 3230
13 | ACAAGGACTTCCGCCTCCCTGCGGTCCCTCCCCTAC | 965 | 1110 | 1380 | 2720
14 | TCTCTTCCTGTGATGGAAATACATTGAGGTTTGCGA | 523 | 787 | 743 | 1740
15 | AGATCAACTTCCACATCCGGTGGTAACAGGGCCCTA | 5380 | 835 | 5560 | 2970
16 | GAGGGCCTGGGAGGAAGTGGGTTTTGCATACAGTCC | 1870 | 673 | 2510 | 1330
17 | GAGCAAACGGAGGCAGGAAGTGGTTATGTAACTTCA | 7030 | 810 | 12400 | 2170
18 | GGTTTCCGGGTGAAAAAAAAAAAAAAAACCACGCCA | 461 | 906 | 529 | 1740
19 | AGGTTCTCCAGAGGAGGAAGTGGTTTGCTGCAGGCT | 2450 | 755 | 4400 | 971
20 | CACCCTCAACTTCCTGACCCATAAACCACAAGCTAT | 468 | 6110 | 1810 | 13100
21 | GCTTCTTCAGCCACATCCTGACCACAGCCCAGATTC | 496 | 2350 | 1270 | 5070

Row | Sequence | ETS1 binding intensity (ETS1 [1]) | RUNX1 binding intensity (RUNX1 [2]) | ETS1 binding intensity (ETS1 [3]) | RUNX1 binding intensity (RUNX1 [4])
22 | GTAAATAAAGAGGAAGTCCCTATGCGGGGGATGGGG | 1910 | 850 | 2060 | 884
23 | TGATGCACTTCCTGAGGGCCCGCATGTGGTAAACAC | 495 | 834 | 880 | 1480
24 | TTTCTGACTTCCTGTGTGCTTCAGAAACCTCAATGA | 2020 | 830 | 2570 | 2110
25 | CCGATGGCGGCGGAACTGTGGTCAGGGCTGCCCTGA | 365 | 825 | 510 | 921
26 | GGGCGGAAGTGCGTCACTATGTCCGACCCGCAGTGC | 1630 | 706 | 2050 | 1010
27 | ACCAGCCCAGGAAGCATCTGCGGTTCAAGTGGCCAC | 452 | 1130 | 1470 | 1750
28 | TCCCTTACCTTCCTGCTGCCACCAAACCACCAAACC | 460 | 2510 | 1040 | 3260
29 | TCTCCTTTCAGGAAGCTGCACCCAAACCACCCTCAG | 606 | 996 | 610 | 949
30 | CGAGCTCGGTGTTCCGCTTTTTGTGGGCCGGGTGGG | 467 | 1080 | 478 | 903
31 | CTGCCTGGCACAGGATGTGGTCATTTGTGCTGAGGA | 5880 | 730 | 17900 | 4420
32 | GGACTTCCTGAACTGGGAGGTCACCGACCACAACCT | 354 | 831 | 671 | 1740
33 | ACCCAGGAGGCGGAAGTTGTGGTGAGCCGAGATCGC | 4020 | 862 | 11600 | 3150
34 | GATGGTGTCTTTTGGGGATGTGGGTTTGGGGGATGG | 564 | 835 | 1610 | 961
35 | AAGGGAGCCGCCCGGAAACCGCGCGGCAAAGATGCC | 1560 | 734 | 2940 | 1050
36 | AAAGCAAAGTCAAGAGGATGTGGTGACCAATTCTGC | 1320 | 685 | 2860 | 855
37 | AGCCAACAGGAAGCTGCAGAGACTAAACCACAGCAA | 1150 | 879 | 4930 | 1390
38 | GGAGGCGGAAGTGGAGGTTGTTGTGGCTCCGAGGGC | 1940 | 727 | 1950 | 1100
39 | GCGGGCGGAAGTGCCGAGGTTGTACCGCGGCGCTGG | 2020 | 714 | 2260 | 1200
40 | TTAGATGTGCCTACATCCTGACCTCAAAAACCTCTG | 561 | 791 | 767 | 957
41 | TCTGGATTTCCTGTGGGGCTCTCCCACAAGCAGTAC | 518 | 721 | 506 | 1390
